PubChem BioAssay (NCATS)
Results filed as inconclusive are left out. Calls of active or inactive are those of the source. Unless noted, calls come from the whole dose curve; as a rule, active = well fitted curve in the direction sought with a large enough effect; inconclusive = small, poorly fitted or top-dose-only effect, or another doubt; inactive = no such curve, though single readings can be large; an effect the other way counts as inactive or inconclusive.

Molecular target: ATP-dependent 6-phosphofructokinase (Trypanosoma brucei brucei) (UniProt O15648)
Sequence (O15648 whole entry, looked up): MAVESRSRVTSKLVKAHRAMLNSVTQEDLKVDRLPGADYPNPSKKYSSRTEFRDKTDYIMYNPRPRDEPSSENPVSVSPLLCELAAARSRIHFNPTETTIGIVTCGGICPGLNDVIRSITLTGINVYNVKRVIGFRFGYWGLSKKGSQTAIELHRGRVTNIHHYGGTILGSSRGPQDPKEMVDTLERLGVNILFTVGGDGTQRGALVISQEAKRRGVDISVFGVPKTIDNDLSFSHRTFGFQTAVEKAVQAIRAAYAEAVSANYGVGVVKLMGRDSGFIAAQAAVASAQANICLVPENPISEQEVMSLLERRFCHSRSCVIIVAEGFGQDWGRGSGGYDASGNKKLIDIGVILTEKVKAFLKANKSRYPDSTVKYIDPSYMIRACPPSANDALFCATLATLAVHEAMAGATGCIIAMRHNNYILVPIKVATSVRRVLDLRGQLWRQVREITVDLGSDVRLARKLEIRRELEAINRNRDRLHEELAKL
Test: qHTS Assay to Find Inhibitors of T. brucei phosphofructokinase: hit validation (AID 492961);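 note: luminescence reports ADP formed as PFK phosphorylates fructose-6-phosphate with ATP; % is set by controls: 0 for no effect and ±100 for the full control effect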
Settings: T. brucei PFK, ADP-Glo luminescence; series mostly up to 51.4 µM; activity change, negative = inhibition: at the top concentration
Method in brief: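 Compounds titrated; %activity normalized to 0x and 1x enzyme controls, curve-fitted. Readout: ADP-Glo luminescence after 45 min room-temperature reaction of 1.25 nM PFK, 0.1 mM ATP, 0.5 mM F6P, pH 8.0.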

Row | Compound | activity change, negative = inhibition
1 | CCNC(C)Cc1cccc(C(F)(F)F)c1 (stereo not drawn) | 4.6% (inactive)
2 | CCON=O | 0.956% (inactive)
3 | CN1CCCC(=C(c2cccs2)c2cccs2)C1 | -2.16% (inactive)
4 | CN1c2ccccc2C(NCCCCCCC(=O)O)c2ccc(Cl)cc2S1(=O)=O (stereo not drawn) | 5.9% (inactive)

Test system: not listed separately
Test: Validation screen for small molecules that induce genotoxicity in human embryonic kidney (HEK293T) cells expressing luciferase-tagged ELG1 (AID 493106); note: 0% is about no effect
Settings: luminescence; series mostly up to 46.1 µM; activity change, positive = ELG1 induction: at the top concentration
Method in brief: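 Reporter-gene quantitative HTS in HEK293T cells carrying luciferase-tagged ELG1, whose level climbs under genotoxic stress. Compound exposure lasts 16 hr at 37 °C before luciferase detection.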

Row | Compound | activity change, positive = ELG1 induction
5 | NCCc1c[nH]c2ccc(C(N)=O)cc12 | -6.56% (inactive)
6 | CNc1ccc2oc(C[C@H]3O[C@@]4(CC[C@H]3C)O[C@H]([C@H](C)C(=O)c3ccc[nH]3)[C@H](C)C[C@H]4C)nc2c1C(=O)O | -25.2% (inactive)
7 | CCN1C[C@@]2(COC)C3[C@@H](OC)C4[C@@H]1C3([C@@H]1C[C@]3(O)[C@H](OC(=O)c5ccccc5)[C@@H]1[C@]4(OC(C)=O)[C@@H](O)[C@@H]3OC)[C@H](OC)C[C@H]2O | -4.15% (inactive)
8 | CN1CC[C@@]2(C)c3cc(O)ccc3N(C)C12 (stereo partly drawn) | -3.73% (inactive)
9 | C=CCN1C[C@@H](C)N([C@H](c2ccc(C(=O)N(CC)CC)cc2)c2cccc(OC)c2)C[C@@H]1C | -6.95% (inactive)

Molecular target: Thyrotropin-releasing hormone receptor (Homo sapiens) (UniProt P34981)
Sequence (P34981 whole entry, looked up): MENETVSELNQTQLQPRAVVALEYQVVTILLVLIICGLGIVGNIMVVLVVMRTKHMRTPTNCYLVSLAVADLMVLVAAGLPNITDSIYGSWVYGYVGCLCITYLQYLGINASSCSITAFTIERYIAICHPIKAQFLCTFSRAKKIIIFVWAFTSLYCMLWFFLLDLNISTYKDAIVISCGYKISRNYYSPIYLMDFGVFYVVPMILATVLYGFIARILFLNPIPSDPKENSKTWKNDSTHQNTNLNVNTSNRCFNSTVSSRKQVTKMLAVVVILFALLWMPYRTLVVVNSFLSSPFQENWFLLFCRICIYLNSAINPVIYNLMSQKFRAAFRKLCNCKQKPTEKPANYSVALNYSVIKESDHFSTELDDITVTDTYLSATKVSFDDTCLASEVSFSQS
Test: qHTS for Small Molecule Agonists and Allosteric Enhancers of Human TRH Receptor: Validation Screen for Agonists (AID 493127;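 active = calcium activation more than 3 SD above the typical response in the agonist read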;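 note: intracellular calcium rise by fluo-8 fluorescence before TRH EC20 addition; 0% is about no effect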)
Settings: TRH receptor agonist cell assay; at 2 µM; stronger effect = higher value
Method in brief: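 Gq-coupled calcium mobilization in TRHR cells after compound addition, monitored kinetically with fluo-8 dye on an FDSS reader.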

Row | Compound | activation
10 | COc1ccc2c(c1OC)C(=O)OC2C1c2cc3c(cc2CCN1C)OCO3 (stereo not drawn) | -4.69% (inactive)
11 | CC(C)CC(NP(=O)(O)O[C@@H]1O[C@@H](C)[C@H](O)[C@@H](O)[C@H]1O)C(=O)NC(Cc1c[nH]c2ccccc12)C(=O)O (stereo partly drawn) | 1.38% (inactive)
12 | NCCc1c[nH]c2ccc(C(N)=O)cc12 | 1.5% (inactive)
13 | CNc1ccc2oc(C[C@H]3O[C@@]4(CC[C@H]3C)O[C@H]([C@H](C)C(=O)c3ccc[nH]3)[C@H](C)C[C@H]4C)nc2c1C(=O)O | 0.125% (inactive)
14 | CN1CC[C@@]2(C)c3cc(O)ccc3N(C)C12 (stereo partly drawn) | -0.188% (inactive)
15 | C[N+]1(C)CCC(OC(=O)C(c2ccccc2)c2ccccc2)CC1 | 0.125% (inactive)
16 | CCCN1CCCC2Cc3[nH]ncc3CC21 (stereo not drawn) | -0.5% (inactive)
17 | C=CCN1C[C@@H](C)N([C@H](c2ccc(C(=O)N(CC)CC)cc2)c2cccc(OC)c2)C[C@@H]1C | 2.06% (inactive)
18 | CNC(=O)OCC[N+](C)(C)C | -0.438% (inactive)
19 | CN1C2CCC1CC(OC(c1ccccc1)c1ccc(Cl)cc1)C2 (stereo not drawn) | 8.88% (inactive)
20 | N#CC(C#N)=Cc1cc(O)c(O)c(O)c1 | 0.188% (inactive)
21 | O=P(O)(O)C(Cl)(Cl)P(=O)(O)O | -0.25% (inactive)
22 | CC1OC1P(=O)(O)O (stereo not drawn) | -2.75% (inactive)
23 | CCN(CC)c1ncnc2c1ncn2[C@@H]1O[C@H](COP(=O)(O)OP(=O)(O)C(Br)(Br)P(=O)(O)O)[C@@H](O)[C@H]1O | 0.312% (inactive)

Test system: not listed separately
Test: Nrf2 qHTS screen for inhibitors: Validation (AID 493153; active = well fitted inhibition curve with a large enough effect in the main read-out, with a control signal flat, not every such curve was filed as active; for activity change, negative = inhibition: % of control where 0% means no effect)
Settings: A549 ARE-Fluc reporter, 18-24 h; Potency: luciferase luminescence; viability change: measured here: cytotoxicity max response; luciferase luminescence, at 46.1 µM (top of the series); activity change, negative = inhibition: at the top concentration
Method in brief: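 Dose-response validation uses reporter A549 cells with firefly luciferase under an antioxidant response element. Compounds stay on cells 18-24 h at 37°C, and luminescence indicates Nrf2-driven transcription.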

Row | Compound | activity change, negative = inhibition | viability change
24 | NCCc1c[nH]c2ccc(C(N)=O)cc12 | 6.98% (inactive) | 4.69%
25 | CCN1C[C@@]2(COC)C3[C@@H](OC)C4[C@@H]1C3([C@@H]1C[C@]3(O)[C@H](OC(=O)c5ccccc5)[C@@H]1[C@]4(OC(C)=O)[C@@H](O)[C@@H]3OC)[C@H](OC)C[C@H]2O | 5.36% (inactive) | 0.88%
26 | C=CCN1C[C@@H](C)N([C@H](c2ccc(C(=O)N(CC)CC)cc2)c2cccc(OC)c2)C[C@@H]1C | -8.34% (inactive) | 4.14%

Test system: not listed separately
Test: qHTS for Inhibitors of Cell Surface uPA Generation: Validation Assay (AID 493164);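 note: RAW 264.7 macrophage cells exposed to compound for 18 h; 0% is about no effect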
Settings: mouse cells, plasminogen activation; series mostly up to 38.3 µM; activity change: at the top concentration
Method in brief: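 RAW 264.7, 4000 cells/well, o/n plating; cpd 7-pt 1:5 dilution 2.45 nM–38.3 uM final; 18 h, 37 C/5% CO2; ATP-Lite, 5 s luminescence exposure.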

Row | Compound | activity change
27 | NCCc1c[nH]c2ccc(C(N)=O)cc12 | 0.665% (inactive)
28 | CNc1ccc2oc(C[C@H]3O[C@@]4(CC[C@H]3C)O[C@H]([C@H](C)C(=O)c3ccc[nH]3)[C@H](C)C[C@H]4C)nc2c1C(=O)O | 1.56% (inactive)
29 | CCN1C[C@@]2(COC)C3[C@@H](OC)C4[C@@H]1C3([C@@H]1C[C@]3(O)[C@H](OC(=O)c5ccccc5)[C@@H]1[C@]4(OC(C)=O)[C@@H](O)[C@@H]3OC)[C@H](OC)C[C@H]2O | -0.33% (inactive)
30 | CN1CC[C@@]2(C)c3cc(O)ccc3N(C)C12 (stereo partly drawn) | 1.65% (inactive)
31 | C=CCN1C[C@@H](C)N([C@H](c2ccc(C(=O)N(CC)CC)cc2)c2cccc(OC)c2)C[C@@H]1C | -1.29% (inactive)

Molecular target: Galactokinase (Homo sapiens) (UniProt P51570)
Sequence (P51570 whole entry, looked up): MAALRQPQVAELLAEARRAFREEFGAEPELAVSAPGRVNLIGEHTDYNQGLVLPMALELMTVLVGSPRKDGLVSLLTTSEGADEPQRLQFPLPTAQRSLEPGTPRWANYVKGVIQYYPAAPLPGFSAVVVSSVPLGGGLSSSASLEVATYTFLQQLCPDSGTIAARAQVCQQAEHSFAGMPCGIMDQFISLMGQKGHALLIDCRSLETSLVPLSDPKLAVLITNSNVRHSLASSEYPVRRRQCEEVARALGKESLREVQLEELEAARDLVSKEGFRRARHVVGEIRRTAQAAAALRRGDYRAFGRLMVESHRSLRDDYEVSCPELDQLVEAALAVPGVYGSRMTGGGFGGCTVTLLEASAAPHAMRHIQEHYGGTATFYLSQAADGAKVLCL
Test: qHTS Validation Assay for Inhibitors of Human Galactokinase (GALK) (AID 493189); note: 0% is about no effect
Settings: purified human GALK enzyme activity, qHTS 7-point titration; series mostly up to 57.5 µM; activity change, negative = inhibition: at the top concentration
Method in brief: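 GALK (5 nM) with 35 uM ATP and 100 uM galactose in HEPES pH 8.0 with MgCl2, NaCl, DTT and BSA. Reaction ran 1 h at room temperature. Residual ATP read by Kinase-Glo Plus luminescence.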

Row | Compound | activity change, negative = inhibition
32 | COc1ccc2c(c1OC)C(=O)OC2C1c2cc3c(cc2CCN1C)OCO3 (stereo not drawn) | -0.764% (inactive)
33 | CC(C)CC(NP(=O)(O)O[C@@H]1O[C@@H](C)[C@H](O)[C@@H](O)[C@H]1O)C(=O)NC(Cc1c[nH]c2ccccc12)C(=O)O (stereo partly drawn) | -0.96% (inactive)
34 | NCCc1c[nH]c2ccc(C(N)=O)cc12 | 4.67% (inactive)
35 | CNc1ccc2oc(C[C@H]3O[C@@]4(CC[C@H]3C)O[C@H]([C@H](C)C(=O)c3ccc[nH]3)[C@H](C)C[C@H]4C)nc2c1C(=O)O | -1.18% (inactive)
36 | CN1CC[C@@]2(C)c3cc(O)ccc3N(C)C12 (stereo partly drawn) | 1.08% (inactive)
37 | C[N+]1(C)CCC(OC(=O)C(c2ccccc2)c2ccccc2)CC1 | -0.0426% (inactive)
38 | CCCN1CCCC2Cc3[nH]ncc3CC21 (stereo not drawn) | -13% (inactive)
39 | C=CCN1C[C@@H](C)N([C@H](c2ccc(C(=O)N(CC)CC)cc2)c2cccc(OC)c2)C[C@@H]1C | -4.08% (inactive)
40 | CNC(=O)OCC[N+](C)(C)C | -3.52% (inactive)
41 | CN1C2CCC1CC(OC(c1ccccc1)c1ccc(Cl)cc1)C2 (stereo not drawn) | 5.92% (inactive)
42 | N#CC(C#N)=Cc1cc(O)c(O)c(O)c1 | 5.27% (inactive)
43 | O=P(O)(O)C(Cl)(Cl)P(=O)(O)O | -0.733% (inactive)
44 | CC1OC1P(=O)(O)O (stereo not drawn) | 5.25% (inactive)
45 | CCN(CC)c1ncnc2c1ncn2[C@@H]1O[C@H](COP(=O)(O)OP(=O)(O)C(Br)(Br)P(=O)(O)O)[C@@H](O)[C@H]1O | -1.29% (inactive)
